The text below walks through data of PubChem BioAssay (EPA / NIEHS).

SMILES strings stand for the structures. Results filed as inconclusive are left out. Active and inactive are the calls of the source. How the source made its calls, unless noted: active means hit-call score of the fitted dose curve at least 0.9, where 1 is the maximum; inactive means score below 0.9.

What is called AC50 is the concentration giving half of the maximal activity seen.

Read-out in assay [1]: solute carrier (SLCO1B1), SLCO1B1 (gene 10599)
Put plainly: LTEA_HepaRG_SLCO1B1: Life Technologies and Expression Analysis (LTEA) Assay for solute carrier (SLCO1B1) using HepaRG (AID 2283530). The settings on record: mRNA level, 48 h; actives raise or lower the signal. In short, it runs like this:
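HepaRG, serum-free induction medium, 48 h dosing, 8-pt half-log from 100 uM, 0.5% DMSO vehicle, duplicates. Readout: SLCO1B1 mRNA, qRT-PCR, ACTB/GAPDH/POLR2A normalization; up or down fit vs DMSO.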

Read-out in assay [2]: sulfotransferase 2A1 (SULT2A1), SULT2A1 (gene 6822)
The experiment in a line: LTEA_HepaRG_SULT2A1: Life Technologies and Expression Analysis (LTEA) Assay for sulfotransferase 2A1 (SULT2A1) using HepaRG (AID 2283531). The settings on record: mRNA level, 48 h; actives raise or lower the signal. The gist of the method: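 Transcript levels of SULT2A1, quantified by qRT-PCR and normalized to three housekeeping genes, serve as the readout. Human HepaRG cultures receive test chemicals for 48 h at up to 100 uM in half-log steps, with 0.5% DMSO vehicle.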

Read-out in assay [3]: Transforming Growth Factor (TGFA), TGFA (gene 7039)
The experiment in a line: LTEA_HepaRG_TGFA: Life Technologies and Expression Analysis (LTEA) Assay for Transforming Growth Factor (TGFA) using HepaRG (AID 2283532). The settings on record: mRNA level, 48 h; actives raise or lower the signal. In short, it runs like this:
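Differentiated HepaRG cells exposed 48 hours in serum-free induction medium, 0.5% DMSO vehicle, 8-point half-log series from 100 uM, in duplicate. TGFA mRNA by TaqMan qRT-PCR, normalised to ACTB, GAPDH, POLR2A; bidirectional fit versus DMSO.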

Read-out in assay [4]: Transforming Growth Factor (TGFB1), TGFB1 (gene 7040)
The experiment in a line: LTEA_HepaRG_TGFB1: Life Technologies and Expression Analysis (LTEA) Assay for Transforming Growth Factor (TGFB1) Transporter using HepaRG (AID 2283533). The settings on record: mRNA level, 48 h; actives raise or lower the signal. The gist of the method:
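HepaRG, 48 h post-plating, switched to serum-free induction medium; chemicals 100 uM top, half-log, 8 pts, 0.5% DMSO, dup; 48 h exposure; RNA → Fluidigm TaqMan qRT-PCR; norm ACTB/GAPDH/POLR2A; bidirectional fit vs DMSO.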

Read-out in a further assay: TIMP1, TIMP1 (gene 7076)
Put plainly: LTEA_HepaRG_TIMP1: Life Technologies and Expression Analysis (LTEA) Assay for TIMP1 using HepaRG (AID 2283534).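 Further: TaqMan qRT-PCR signal normalized to ACTB GAPDH and POLR2A housekeeping genes.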 Particulars: mRNA level, 48 h; actives raise or lower the signal. In short, it runs like this: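 Readout is TIMP1 mRNA level measured by qRT-PCR and normalized to three housekeeping genes. Human HepaRG cells were treated for 48 h in duplicate at eight concentrations up to 100 uM (0.5% DMSO); gain or loss fitted against DMSO.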

Read-out in assay [5]: Tumor necrosis factor receptor 1 (TNFRSF1A), TNFRSF1A (gene 7132)
Put plainly: LTEA_HepaRG_TNFRSF1A: Life Technologies and Expression Analysis (LTEA) Assay for Tumor necrosis factor receptor 1 (TNFRSF1A) using HepaRG (AID 2283535). Particulars: mRNA level, 48 h; actives raise or lower the signal. In short, it runs like this: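 Read-out is TNFRSF1A transcript level by TaqMan qRT-PCR, normalized to three housekeeping genes, scored as gain or loss of signal versus 0.5% DMSO. Human HepaRG cells received test chemicals for 48 h at up to 100 uM (half-log series).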

Read-out in assay [6]: Thyroid Hormone Responsive (THRSP), THRSP (gene 7069)
The experiment in a line: LTEA_HepaRG_THRSP: Life Technologies and Expression Analysis (LTEA) Assay for Thyroid Hormone Responsive (THRSP) using HepaRG (AID 2283536). Particulars: mRNA level, 48 h; actives raise or lower the signal. In short, it runs like this: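 Differentiated HepaRG cells treated 48 h in serum-free induction medium with 8 half-log concentrations up to 100 uM (0.5% DMSO), duplicates. THRSP mRNA by TaqMan qRT-PCR normalised to ACTB, GAPDH, POLR2A; bidirectional fit versus DMSO.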

Read-out in assay [7]: Cellular tumor antigen p53 (Homo sapiens) (UniProt P04637)
Put plainly: LTEA_HepaRG_TP53: Life Technologies and Expression Analysis (LTEA) Assay for Tumor Protein P53 (TP53) using HepaRG (AID 2283537). The settings on record: mRNA level, 48 h; actives raise or lower the signal. In short, it runs like this:
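Gain or loss of TP53 mRNA signal is scored relative to 0.5% DMSO after 48 h chemical treatment of HepaRG liver cells, tested in duplicate at eight half-log concentrations up to 100 uM.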

Read-out in assay [8]: UDP glucuronosyltransferase (UGT1A1), UGT1A1 (gene 54658)
The experiment in a line: LTEA_HepaRG_UGT1A1: Life Technologies and Expression Analysis (LTEA) Assay for UDP glucuronosyltransferase (UGT1A1) using HepaRG (AID 2283538). The settings on record: mRNA level, 48 h; actives raise or lower the signal. The gist of the method:
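Differentiated human HepaRG cells in serum-free induction medium were exposed in duplicate for 48 h to eight half-log concentrations up to 100 uM in 0.5% DMSO. UGT1A1 mRNA was quantified by TaqMan qRT-PCR, normalized to ACTB, GAPDH and POLR2A, and fitted bidirectionally against DMSO.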

Read-out in assay [9]: UDP glucuronosyltransferase (UGT1A6), UGT1A6 (gene 54578)
The experiment in a line: LTEA_HepaRG_UGT1A6: Life Technologies and Expression Analysis (LTEA) Assay for UDP glucuronosyltransferase (UGT1A6) using HepaRG (AID 2283539). Particulars: mRNA level, 48 h; actives raise or lower the signal. In short, it runs like this:
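HepaRG, 48 h post-plating switch to serum-free induction medium; chemical 48 h, 100 uM top, half-log x8, duplicate, 0.5% DMSO. Phenobarbital 1mM induction control. UGT1A6 mRNA by TaqMan qRT-PCR; gain/loss fit vs DMSO.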

Assay [10] can be described thus: LTEA_HepaRG_LDH_cytotoxicity: Cytotoxicity Assessment in the Life Technologies and Expression Analysis (LTEA) Assay (AID 2283563; active means hit-call score of the fitted dose curve at least 0.9, where 1 is the maximum). In short, it runs like this:
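Cells were thawed and plated for 48 h. Medium was then replaced with serum-free induction medium. Chemicals (8 half-log points, maximum 100 uM, 0.5% DMSO) were added in duplicate for 48 h, after which spent medium was assayed for LDH.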

Assay [11] can be described thus: ATG_XTT_Cytotoxicity: Cytotoxicity Assessment in the Attagene TRANS-FACTORIAL HepG2 Assay (AID 2283584; active means hit-call score of the fitted dose curve at least 0.9, where 1 is the maximum). The gist of the method: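 Cells: human HepG2, transiently transfected with MRTU reporter constructs. Exposure 24 h. Readout: XTT, cell number. Baseline/neg ctrl DMSO; loss-of-signal scored.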
A short description of assay [12]: TOX21_p53_BLA_p2_viability: Viability Assessment in the Tox21 HCT-116 p53 Agonism Beta-lactamase Assay, Phase 2 (AID 2283591; active means hit-call score of the fitted dose curve at least 0.9, where 1 is the maximum;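 further: compound exposure lasted 16 h at 37 °C; actives lower the ATP signal meaning cytotoxicity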). In short, it runs like this:
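HCT116 p53-bla cells, 4000/well, dosed after 5 h plating (217-fold dilution of DMSO stocks) and incubated 16 h at 37C. Viability taken as cellular ATP by CellTiter-Glo luminescence after 30 min RT; signal loss marks cytotoxicity.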

Assay [13] deals with Cellular tumor antigen p53 (Homo sapiens) (UniProt P04637). The experiment in a line: TOX21_p53_BLA_p3_ratio: Tox21 HCT-116 p53 Agonism Beta-lactamase Assay, Ratio, Phase 3 (AID 2283596; active means hit-call score of the fitted dose curve at least 0.9, where 1 is the maximum). In short, it runs like this: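 HCT116 p53-bla cells (4000/well) given compound in DMSO (217-fold dilution) after 5 h, incubated 16 h at 37C. CCF4-AM substrate 2 h at room temperature; 460/530 nm emission ratio, gain fitted against DMSO.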

Assay [14] has the same target. The experiment in a line: TOX21_p53_BLA_p5_ratio: Tox21 HCT-116 p53 Agonism Beta-lactamase Assay, Ratio, Phase 5 (AID 2283599; active means hit-call score of the fitted dose curve at least 0.9, where 1 is the maximum). In short, it runs like this: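 HCT-116 p53-bla cells (4000/well) plated 5 h, dosed with compound (217-fold DMSO dilution) for 16 h at 37 C; CCF4-AM substrate 2 h at room temperature. Activity is the 460/530 nm emission ratio (405 nm excitation), fitted in gain-of-signal direction versus DMSO.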

A short description of assay [15]: TOX21_p53_BLA_p3_viability: Viability Assessment in the Tox21 HCT-116 p53 Agonism Beta-lactamase Assay, Phase 3 (AID 2283593; active means hit-call score of the fitted dose curve at least 0.9, where 1 is the maximum;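 further: cells exposed to compound for 16 h before reading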). In short, it runs like this:
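HCT116 cells, 4000/well, dosed 5 h after plating by pin transfer (217-fold dilution from DMSO stock) and incubated 16 h at 37C, 5% CO2. Viability read as ATP luminescence with CellTiter-Glo after 30 min at room temperature.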

Assay [16] in a line: TOX21_p53_BLA_p5_viability: Viability Assessment in the Tox21 HCT-116 p53 Agonism Beta-lactamase Assay, Phase 5 (AID 2283600; active means hit-call score of the fitted dose curve at least 0.9, where 1 is the maximum). The gist of the method: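 4000 cells/well; 5 h pre-incubation; DMSO compounds pin-transferred, 217-fold dilution; 16 h, 37C/5% CO2; CCF4-AM 2 h RT; CellTiter-Glo 30 min RT; luminescence.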
The nature of assay [17]: TOX21_p53_BLA_p4_viability: Viability Assessment in the Tox21 HCT-116 p53 Agonism Beta-lactamase Assay, Phase 4 (AID 2283597; active means hit-call score of the fitted dose curve at least 0.9, where 1 is the maximum;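 further: hits lower the luminescence signal meaning cytotoxicity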). The gist of the method:
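Cells plated, 5 h pre-incubation; DMSO compounds pinned (217-fold dilution); 16 h, 37C/5% CO2; CCF4-AM 2 h RT; CellTiter-Glo 30 min RT; luminescence read.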

Sequence of Cellular tumor antigen p53 (Homo sapiens) (P04637 whole entry, looked up): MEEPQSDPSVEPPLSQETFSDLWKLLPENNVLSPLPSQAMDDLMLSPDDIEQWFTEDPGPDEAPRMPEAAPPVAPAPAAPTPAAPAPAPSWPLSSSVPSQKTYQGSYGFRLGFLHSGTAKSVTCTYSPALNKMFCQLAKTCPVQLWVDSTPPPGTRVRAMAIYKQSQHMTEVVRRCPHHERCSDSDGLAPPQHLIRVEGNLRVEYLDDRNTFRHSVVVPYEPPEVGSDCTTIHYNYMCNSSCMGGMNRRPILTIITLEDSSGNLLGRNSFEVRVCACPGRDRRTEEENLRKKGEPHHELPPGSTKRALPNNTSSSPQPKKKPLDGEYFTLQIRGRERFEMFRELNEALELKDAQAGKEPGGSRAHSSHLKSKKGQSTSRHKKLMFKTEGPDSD

Regarding `CCCCc1nc2cccnc2n1Cc1ccc(-c2ccccc2-c2nnn[nH]2)cc1`, the outcome is “inactive” in assay [1]; “inactive” in [2]; “inactive” in assay [3]; “inactive” in assay [4]; “inactive” with TIMP1, TIMP1 (gene 7076); “inactive” in assay [5]. Besides, the result in assay [7], in assay [9], in [10], in [11], in [12] and in assay [13] was inactive. In addition, in assay [14], the outcome was inactive. In addition, the values for the AC50 in [6] and in assay [8] were 35.5 µM (active) and 18.8 µM (active), respectively.
With `CCCCC(CC)CO` (stereo unspecified), the outcome in assay [1] is “inactive”; in assay [2] it was “inactive”; in [3], “inactive”; in [4], “inactive”; with TIMP1, TIMP1 (gene 7076) it was “inactive”; in assay [5] it was “inactive”. Besides, the call in assay [6], in assay [7], in assay [8], in [9], in [10] and in assay [11] was inactive. In addition, the result in assay [15], in assay [13], in assay [14] and in [16] was inactive.
Turning to `O=C1OC(c2ccc(O)cc2)(c2ccc(O)cc2)c2ccccc21`, the concentration at half-maximal activity (AC50) is 73.2 µM (active) in [1], 80.3 µM (active) in [6], 82 µM (active) in assay [8] and 72.6 µM (active) in assay [9]. The outcome in assay [2] is “inactive”; in assay [3], “inactive”; in assay [4], “inactive”; with TIMP1, TIMP1 (gene 7076) it was “inactive”; in assay [5], “inactive”; in assay [7] it was “inactive”. Further, the result in assay [10], in [11], in assay [12], in assay [15], in assay [13] and in [17] was inactive. In addition, the result in assay [14] and in assay [16] was inactive.
Turning to `O=C(O)CN(CC(=O)O)CC(=O)O`, the outcome was “inactive” in [1]; “inactive” in assay [2]; “inactive” in assay [3]; “inactive” in assay [4]; “inactive” in the assay with TIMP1, TIMP1 (gene 7076); “inactive” in assay [5]. Besides, the call in assay [6], in assay [7], in assay [8], in assay [9], in assay [10] and in [11] was inactive. For the same molecule, the call in assay [12], in [15], in [13], in [14] and in [16] was inactive.
